Several values for one entry are separate records, joined by “and”; a condition that tells them apart may be missing. Equal entries are not always repeated. Inconclusive results are not listed. Entries that show only a call come without a potency. Activity calls are given as the source filed them. The call rests on the fitted dose curve; in most records, active means well fitted cell-killing curve with a large enough effect in the repeat runs; inconclusive means weak or mixed curves; inactive means no such curve, though single readings can be large or run the other way.
assay: qHTS assay to identify small molecule antagonists of the peroxisome proliferator-activated receptor delta (PPARd) signaling pathway - cell viability counter screen (AID 743213); conditions: PPARd-bla HEK293H viability, CellTiter-Glo luminescence, 17 h; series mostly up to 62 µM; further: nearly all actives have a fitted effect of over 50% in size
Text: U.S. Tox21 Program National Center for Advancing Translational Sciences [NCATS] NIH Chemical Genomics Center [NCGC] U.S. Environmental Protection Agency [EPA] National Institutes of Environmental Health Sciences [NIEHS] National Toxicology Program [NTP] U.S. Food and Drug Administration [FDA] Tox21 Assay Overview: The peroxisome proliferator-activated receptors (PPARs) are lipid-activated transcription factors of the nuclear receptor superfamily with three distinct subtypes namely PPAR alpha, PPAR delta (PPARd) and PPAR gamma. All these subtypes heterodimerizes with Retinoid X receptor (RXR) and have different physiological functions. […] To identify the compounds that inhibit PPAR-delta signaling, GeneBLAzer PPAR delta UAS-bla HEK293H cell line (Invitrogen, Carlsbad, CA, USA) containing a beta-lactamase reporter gene under the control of an Upstream Activator Sequence (UAS) was used to screen the Tox21 compound library. The cytotoxicity of the Tox21 compound library against the PPARd-bla cell line was tested in parallel by measuring the cell viability using CellTiter-Glo assay (Promega, Madison, WI) in the same wells.
Tox21 Assay Protocol Summary: PPARd-bla cells were dispensed at 3000 cells/5uL/well in 1536-well black wall/clear bottom plates using a Multidrop Combi (Thermo Fisher Scientific, Waltham, MA) dispenser. After the assay plates were incubated at 37 C and 5% CO2 for 5 h, 23 nL of compounds dissolved in DMSO, positive controls or DMSO only was transferred to the assay plate by a Pintool station (Kalypsys, San Diego, CA), followed by addition of 1ul L165041 (300 nM, final concentration in the wells). The assay plates were incubated at 37 C for 17 h, and then 1 uL of LiveBLAzerTM B/G FRET substrate was added using a Bioraptr Flying Reagent Dispenser (FRD) workstation (Beckman Coulter, Indianapolis, IN, USA). The assay plates were incubated at room temperature for 2 h and fluorescence intensity was measured by an Envision plate reader (PerkinElmer, Shelton, CT). For cell viability readout that measures cytotoxicity, 3 ul/well of CellTiter-Glo reagent was added into the assay plates using a Bioraptr FRD. After 30 min incubation at room temperature, the luminescence intensity in the plates was measured using a ViewLux plate reader (PerkinElmer).
Potency means the concentration at half of the fitted maximal effect.

**Q.** For `Cc1cccc(C)c1`, which Potency is on record?
**A.** Its Potency is “inactive”.

**Q.** With `CNNCc1ccc(C(=O)NC(C)C)cc1` as the molecule, how does the Potency read?
**A.** Its Potency is “inactive”.

**Q.** For `CCCCC1(COC(=O)CCC(=O)O)C(=O)N(c2ccccc2)N(c2ccccc2)C1=O`, which Potency is on record?
**A.** Its Potency is “inactive”.

**Q.** With `CN(C)CCOC(c1ccccc1)c1ccccc1` as the molecule, how does the Potency read?
**A.** Its Potency is “inactive”.

**Q.** With `O=C1OC2(c3ccccc31)c1cc(Br)c(O)c(Br)c1Oc1c2cc(Br)c(O)c1Br` as the molecule, how does the Potency read?
**A.** Its Potency is “inactive”.

**Q.** For `CCCCCCCCCCCC[N+](C)(C)Cc1ccccc1`, which Potency is on record?
**A.** Its Potency is 19.1 µM (active) and 18.9 µM (active) and 15 µM (active).

**Q.** With `CS(=O)(=O)OCCCCOS(C)(=O)=O` as the molecule, how does the Potency read?
**A.** The Potency was “inactive”.

**Q.** For `CCc1nc(N)nc(N)c1-c1ccc(Cl)cc1`, which Potency is on record?
**A.** Its Potency is “inactive”.

**Q.** Which Potency does the source give for `CN(C)CCOC(C)(c1ccccc1)c1ccccn1` (stereo not given) here?
**A.** Its Potency is “inactive”.

**Q.** With `CN1[C@@H]2CC(OC(=O)[C@H](CO)c3ccccc3)C[C@H]1[C@@H]1O[C@@H]12` (stereo not given in full) as the molecule, how does the Potency read?
**A.** Its Potency is “inactive”.

**Q.** With `C1=CC2C3C=CC(C3)C2C1` (stereo not given) as the molecule, how does the Potency read?
**A.** Its Potency is “inactive”.

**Q.** Which Potency does the source give for `O=C1NS(=O)(=O)c2ccccc21` here?
**A.** The Potency was “inactive”.

**Q.** For `COc1ccc2c(c1)c(CC(=O)O)c(C)n2C(=O)c1ccc(Cl)cc1`, which Potency is on record?
**A.** The Potency was “inactive”.

**Q.** For `CC(=O)CC(c1ccccc1)c1c(O)c2ccccc2oc1=O` (stereo not given), which Potency is on record?
**A.** The Potency was “inactive”.

**Q.** Which Potency does the source give for `NC(=O)c1cccnc1` here?
**A.** Its Potency is “inactive”.

**Q.** For `COc1ccc2cc(S(=O)(=O)N[C@H](CC(=O)N[C@H](Cc3ccc(CN4[C@H](C)CCC[C@@H]4C)cc3)C(=O)N(C)C(C)C)c3ccc4c(c3)OCO4)ccc2c1`, which Potency is on record?
**A.** Its Potency is 29.2 µM (active).

**Q.** For `CCN(Cc1c(F)cccc1Cl)c1c([N+](=O)[O-])cc(C(F)(F)F)cc1[N+](=O)[O-]`, which Potency is on record?
**A.** Its Potency is 17.4 µM (active).

**Q.** With `O=C1O[C@H]([C@@H](O)CO)C(O)=C1O` as the molecule, how does the Potency read?
**A.** The Potency was “inactive”.

**Q.** With `CC1(C)S[C@@H]2[C@H](NC(=O)[C@H](N)c3ccccc3)C(=O)N2[C@H]1C(=O)O` as the molecule, how does the Potency read?
**A.** The Potency was “inactive”.

**Q.** Which Potency does the source give for `C=C(C)C(=O)OCC(C)O` (stereo not given) here?
**A.** The Potency was “inactive”.

**Q.** For `CCCCOC(=O)c1ccc(O)cc1`, which Potency is on record?
**A.** The Potency was “inactive”.

**Q.** For `CC(O)(P(=O)(O)O)P(=O)(O)O`, which Potency is on record?
**A.** Its Potency is “inactive”.

**Q.** For `O=C(O)c1ccccc1`, which Potency is on record?
**A.** Its Potency is “inactive”.

**Q.** With `O=CC(=O)c1ccccc1` as the molecule, how does the Potency read?
**A.** Its Potency is “inactive”.

**Q.** Which Potency does the source give for `Cc1c(C(=O)O)c(O)cc2c1C(=O)c1c(O)c([C@@H]3O[C@H](CO)[C@@H](O)[C@H](O)[C@H]3O)c(O)c(O)c1C2=O` here?
**A.** The Potency was “inactive”.

**Q.** Which Potency does the source give for `CC(=O)CCC(=O)O` here?
**A.** Its Potency is “inactive”.

**Q.** With `O=c1[nH]cc(F)c(=O)[nH]1` as the molecule, how does the Potency read?
**A.** Its Potency is “inactive”.

**Q.** Which Potency does the source give for `CN[C@H]1CC[C@@H](c2ccc(Cl)c(Cl)c2)c2ccccc21` here?
**A.** The Potency was 23.7 µM (active).

**Q.** For `COc1cccc(O)c1O`, which Potency is on record?
**A.** The Potency was “inactive”.

**Q.** For `CCCCC(CC)C(=O)O` (stereo not given), which Potency is on record?
**A.** Its Potency is “inactive”.

**Q.** Which Potency does the source give for `C=CCc1ccc(O)c(OC)c1` here?
**A.** The Potency was “inactive”.

**Q.** Which Potency does the source give for `Oc1ccccc1` here?
**A.** Its Potency is “inactive”.

**Q.** Which Potency does the source give for `CC1(C)O[C@@H]2C[C@H]3[C@@H]4CCC5=CC(=O)C=C[C@]5(C)[C@@]4(F)[C@@H](O)C[C@]3(C)[C@]2(C(=O)CO)O1` here?
**A.** The Potency was “inactive”.

**Q.** For `NS(=O)(=O)c1cc2c(cc1Cl)NCNS2(=O)=O`, which Potency is on record?
**A.** The Potency was “inactive”.

**Q.** With `COc1ccc(OC(F)(F)F)cc1CN[C@H]1CCCN[C@H]1c1ccccc1` as the molecule, how does the Potency read?
**A.** The Potency was 43.6 µM (active).

**Q.** With `CCN(CC)C(=O)c1cccc(C)c1` as the molecule, how does the Potency read?
**A.** The Potency was “inactive”.

**Q.** Which Potency does the source give for `CC(C)C(=O)Nc1ccc([N+](=O)[O-])c(C(F)(F)F)c1` here?
**A.** The Potency was “inactive”.

**Q.** With `CC(=O)C(=O)O` as the molecule, how does the Potency read?
**A.** The Potency was “inactive”.

**Q.** For `CN(C)C(=O)Nc1ccc(Cl)c(Cl)c1`, which Potency is on record?
**A.** Its Potency is “inactive”.

**Q.** Which Potency does the source give for `O=C1NC(=O)C(c2ccccc2)(c2ccccc2)N1` here?
**A.** Its Potency is “inactive”.

Source: PubChem BioAssay (Tox21)
